About 83,000 compounds went through this panel and 20% of them were active in at least one assay; those are over-represented in the sample as a whole.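 Percent growth is the endpoint: 0 to 100 indicates growth inhibition (40 means 60% inhibition), 0 means no net growth, and negative values indicate cell death.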 Unmarked numbers belong to inactive results. Calls of active or inactive are those of the source.

This assay concerns HT29 colon. Nature of the assay: NCI-60 one-dose screen, 48 h (100 = growth as untreated, 0 = no growth, -100 = all killed). The settings on record: 10 µM unless noted. The method, then: Growth inhibition of the HT29 human tumor cell line is measured as a screen for anti-cancer activity. Cells are grown in 96 well plates and exposed to the test compound for 48 hours. Compounds are tested at a single concentration, which is 10^-5 M for most compounds. The reported endpoint is percent growth (GI% or GIPRCNT), where numbers from 0 - 100% represent growth inhibition, and numbers from -100% - 0 represent cell death. For example, a value of 40 represents 60% growth inhibition. A value of 0 means no net growth occurred over the course of the experiment. A value of -40 indicates 40% of cells at the beginning of the experiment died by the end of the experiment. A value of -100 means all cells are dead at the end of the experiment.
NCI-60 Human Tumor Cell Lines Screen was performed using the standard one-dose NCI protocol, which is described in more detail at https://dtp.cancer.gov/discovery_development/nci-60/default.htm.
Compounds with GIPRCNT values below 10 were considered active. Activity score was based on GIPRCNT using the following formula: […]
Score is 0 for GIPRCNT values of 100 or above, 50 for GIPRCNT values of 0, and 100 for GIPRCNT values of -100.
Consider `CC(=O)OC(C)c1cccc(C#N)c1` (stereo not given), for which the growth is 104%. For `C#CC(O)c1ccccc1` (stereo not given), the growth was 105%. With `O=[n+]1ccn([O-])c2ccccc21`, the growth was 108%. In the case of `c1ccc2c(NCCCN3CCN(CCCNc4c5ccccc5nc5ccccc45)CC3)c3ccccc3nc2c1`, the growth was -37.3% [100 µM] (active). For the compound `O=S(=O)(O)c1cccc2cccnc12`, the growth is 122%. Turning to `CCOc1ccc(NC(=S)N2CCC(CCCC3CCN(C(=S)Nc4ccc(OCC)cc4)CC3)CC2)cc1`, the growth was 87.7%. `O=C(OC1CCCC1)c1ccccc1Cl`: the growth is 105%. Consider `CC(C)NC(=O)OCc1c(COC(=O)NC(C)C)c(-c2ccc(Cl)cc2)n2c1CCC2`, for which the growth was 56%. As to `Cc1ccc2nc(-c3ccc(N=Cc4ccccc4O)cc3)sc2c1`, the growth is 93.4%.

In the case of `N#C/C(=C\c1ccc(C#N)cc1)C(=O)c1ccccc1`, the growth was 104%. For `C1Cc2onc(-c3noc4c3CCC4)c2C1`, the growth is 104%. With `COC(=O)C1=C(C)C(=O)CC1`, the growth is 98.3%. `Nc1ccc(F)c(Cl)c1F`: the growth is 108%. As for `C1C[S+]2CC[S+]1CC2`, the growth was 98.9%. The value for `O=C(CCl)Oc1ccc([N+](=O)[O-])cc1` was 119%. With `CC(C)(N)CO[C@H]1C[C@H]2CC[C@@]1(C)C2(C)C`, the growth was 101%. For the compound `COc1ccc(C2CCCCC2=O)cc1` (stereo not given), the growth was 108%. Consider `OCC1OC(n2ccc3c2ncn2ncnc32)C(O)C1O` (stereo not given), for which the growth is 14.2%. With `O=S1(=O)c2ccccc2Oc2ccccc21`, the growth is 99.6%. `NS(=O)(=O)c1cc(=O)[nH]c(=O)[nH]1`: the growth is 108%. In the case of `CCN(CC)CCOC(=O)Nc1c(C(C)C)cccc1C(C)C`, the growth is 92.8%. For the compound `CCCCNc1ccc(-c2ccc(NCCCC)cc2)cc1`, the growth is 101%. Under `O=S(=O)(OCCOS(=O)(=O)c1ccccc1)c1ccccc1` stands 92.2%; under `CC(C)(C)CC1(C)NC(=O)NC1=O` (stereo not given), 107%; under `O=C(NCc1ccco1)Nc1cccc2c(NC(=O)NCc3ccco3)cccc12`, 55.2% [100 µM]. In the case of `C/C(=N\N=C(/C)c1cccc([N+](=O)[O-])c1)c1cccc([N+](=O)[O-])c1`, the growth is 87.9%. For `NNC(=O)c1ccccc1N`, the growth is 106%.

Turning to `O=C(CCl)Nc1ccccc1SCc1cc(Cl)cc2c1OCOC2`, the growth was 82.5%.

`CCN(CC)CCN1CNC(=S)NC1`: the growth was 104%. For `C/C(O)=C(/C=N/C(=S)Nc1ccccc1)C(=O)Nc1ccccc1C`, the growth is 105%. In the case of `CCOC(=O)CNC`, the growth is 117%. Under `Clc1cccc(Cl)c1CSc1nc2ccccc2n2cccc12` stands 79.6%; under `CC(=O)NC(O)C(Cl)Cl` (stereo not given), 105%. Turning to `C=C(C)[C@@H]1CC[C@]2(CO)CC[C@]3(C)[C@H](CC[C@@H]4[C@@]5(C)CC[C@H](O)C(C)(C)[C@@H]5CC[C@]43C)[C@@H]12`, the growth was 46.2%. Regarding `CC(=O)C[n+]1ccc(C)cc1Sc1ccccc1C`, the growth is 99.1%. As for `Cc1nc(C)c(C(=O)O)cc1C(=O)O`, the growth was 109%. As for `CCNc1ncnc2[nH]ncc12`, the growth was 108%.

As to `NNC(=O)CCCCl`, the growth is 112%. For `Cc1ccc(S(=O)(=O)NC(=O)NCCSSCCNC(=O)NS(=O)(=O)c2ccc(C)cc2)cc1`, the growth was 108%.

With `CC(c1ccccc1)N1C(=O)CSC1=S` (stereo not given), the growth is 1.08% (active).

The values are drawn from PubChem BioAssay (NCI).
